These results are taken from PubChem BioAssay (NCI).

Compounds without any hit were thinned out: in the full panel of roughly 83,000, 20% have a hit.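 96-well plates, one dose, 48 hours. Percent growth reported; active if below 10.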 A number with no mark means an inactive call. Activity calls are given as the source filed them.

Among the test systems are HCT-15 colon; HT29 colon; SNB-75 CNS; SNB-19 CNS; U251 CNS; PC-3 prostate; SK-MEL-5 melanoma; UACC-62 melanoma; LOX IMVI melanoma; SK-MEL-28 melanoma; SK-MEL-2 melanoma; EKVX NSCLC; SN12C renal; UO-31 renal; TK-10 renal; ACHN renal; CAKI-1 renal; A498 renal; CCRF-CEM leukemia; MOLT-4 leukemia.
Assay in all cases: NCI-60 one-dose screen, 48 h (100 = growth as untreated, 0 = no growth, -100 = all killed)
Settings in all cases: 10 µM unless noted

On to `c1ccc(Nc2nc3c(s2)CCc2c[nH]cc2-3)nc1`, for which the growth with HCT-15 colon was 102%; in the assay with HT29 colon it was 100%; in the assay with SNB-75 CNS it was 88.7%; in the assay with SNB-19 CNS, 100%; in the assay with U251 CNS it was 89.6%; with PC-3 prostate, 70.4%. For the same compound, the growth is 83.5% in the assay with SK-MEL-5 melanoma; 92.1% in the assay with UACC-62 melanoma; 82.7% with LOX IMVI melanoma; 110% in the assay with SK-MEL-28 melanoma; 99.2% with SK-MEL-2 melanoma; 75.3% in the assay on EKVX NSCLC. Also, the growth with SN12C renal is 106%; in the assay on UO-31 renal, 59.4%; in the assay with TK-10 renal it was 159%; in the assay on ACHN renal, 92.3%; with CAKI-1 renal, 97.3%; in the assay with A498 renal, 81%. The growth in the assay on CCRF-CEM leukemia is 9.72% (active); with MOLT-4 leukemia, 64.7%.

Consider `C#CCOc1ccc2nc(CCl)c(Cl)c(Nc3cccc(C(F)(F)F)c3)c2c1`, for which the growth is 36.3% in the assay on HCT-15 colon; 75.6% in the assay with HT29 colon; 70.5% in the assay on SNB-75 CNS; 98.5% with SNB-19 CNS; 77.3% with U251 CNS; 85.1% in the assay on PC-3 prostate. In addition, the growth with SK-MEL-5 melanoma was 58.2%; with UACC-62 melanoma, 71.2%; in the assay on LOX IMVI melanoma it was -1.15% (active); in the assay with SK-MEL-28 melanoma it was 108%; with SK-MEL-2 melanoma, 84.4%; in the assay with EKVX NSCLC it was 91.1%. Moreover, the growth in the assay with SN12C renal was 68.6%; in the assay with UO-31 renal, 51.8%; in the assay on TK-10 renal, 89.8%; with ACHN renal, 52.1%; in the assay with CAKI-1 renal, 77%; in the assay with A498 renal, 104%. Besides, the growth with CCRF-CEM leukemia is 20.9%; in the assay with MOLT-4 leukemia, 29.5%.

Turning to `Cc1[nH]n(-c2cccc(Cl)c2)c(=O)c1/C=C1\C=c2ccccc2=CC1=O`, the growth with HCT-15 colon was 49.9%; in the assay with HT29 colon, 13.5%; in the assay with SNB-75 CNS, -5.52% (active); with SNB-19 CNS it was 31.4%; with U251 CNS it was -10.7% (active); in the assay on PC-3 prostate, 33%. Besides, the growth in the assay with SK-MEL-5 melanoma is -82.5% (active); in the assay with UACC-62 melanoma, 82.7%; with LOX IMVI melanoma, -79.4% (active); in the assay with SK-MEL-28 melanoma, 51.1%; in the assay on SK-MEL-2 melanoma, 38.1%; with EKVX NSCLC it was 51.3%. The growth is 23.6% in the assay with SN12C renal; 66.6% in the assay with UO-31 renal; 17.2% in the assay on TK-10 renal; -36.1% (active) in the assay with ACHN renal; 35% in the assay on CAKI-1 renal; 107% in the assay on A498 renal. Further, the growth in the assay with CCRF-CEM leukemia is 36.3%; in the assay with MOLT-4 leukemia, 44.2%.

`O=C(NCc1ccc(Cn2c(=O)sn(-c3ccccc3)c2=O)cc1)OCc1ccc2cccc(O)c2n1`: the growth in the assay on HCT-15 colon is -30.3% (active); in the assay on HT29 colon, -52.7% (active); in the assay with SNB-75 CNS it was -22.6% (active); with SNB-19 CNS, 44.7%; with U251 CNS, 9.01% (active); in the assay with PC-3 prostate, -68.9% (active). The growth is -84.7% (active) with SK-MEL-5 melanoma; -61.9% (active) with UACC-62 melanoma; -95.3% (active) in the assay on LOX IMVI melanoma; -62.3% (active) in the assay on SK-MEL-28 melanoma; -5.7% (active) in the assay on SK-MEL-2 melanoma; -35.9% (active) in the assay with EKVX NSCLC. Also, the growth in the assay on SN12C renal was -46.1% (active); in the assay on UO-31 renal, -99.6% (active); with TK-10 renal, -81.2% (active); in the assay with ACHN renal, -99.9% (active); with CAKI-1 renal it was -85.9% (active); in the assay on A498 renal it was 39.3%. The values for the growth in the assay with CCRF-CEM leukemia and in the assay with MOLT-4 leukemia were 0.307% (active) and -24.8% (active), respectively.

As for `COc1cc(-c2nccc3[nH]c(-c4cccc5[nH]ccc45)nc23)cc(OC)c1OC`, the growth was 17.6% with HCT-15 colon; -3.78% (active) with HT29 colon; 73.6% in the assay on SNB-75 CNS; 49.1% in the assay on SNB-19 CNS; 13.6% with U251 CNS; 11.8% in the assay on PC-3 prostate. The growth with SK-MEL-5 melanoma is -45.8% (active); with UACC-62 melanoma it was 51.4%; in the assay on LOX IMVI melanoma, 20.6%; in the assay on SK-MEL-28 melanoma, 76.9%; with SK-MEL-2 melanoma it was 35.8%; with EKVX NSCLC it was 46.3%. Further, the growth was 40.9% with SN12C renal; 34% in the assay on UO-31 renal; 34.7% in the assay with TK-10 renal; 17% in the assay on ACHN renal; 31.4% with CAKI-1 renal; -6.89% (active) with A498 renal. The figures for the growth in the assay on CCRF-CEM leukemia and in the assay with MOLT-4 leukemia were 11.7% and 19.9%, respectively.

As for `CCOC(=O)c1c(C)nc2c(c1N)C(=O)C(=O)N2Cc1ccc(OC)cc1`, the growth is 22.7% with HCT-15 colon; 26.5% in the assay on HT29 colon; 30% with SNB-75 CNS; 80% with SNB-19 CNS; 38.1% with U251 CNS; 47.9% in the assay with PC-3 prostate. The growth was 81% with SK-MEL-5 melanoma; 53.3% with UACC-62 melanoma; 61.1% with LOX IMVI melanoma; 76.7% with SK-MEL-28 melanoma; 113% with SK-MEL-2 melanoma; 90.9% in the assay on EKVX NSCLC. For the same compound, the growth in the assay on SN12C renal is 82.6%; in the assay with UO-31 renal it was 59.6%; in the assay with TK-10 renal it was 96%; in the assay on ACHN renal, 66.3%; in the assay with CAKI-1 renal, 83.3%; in the assay with A498 renal, 90.4%. Also, the growth in the assay with CCRF-CEM leukemia is 59.1%; in the assay with MOLT-4 leukemia it was 101%.

As for `CN1c2ccccc2S(=O)(=O)n2c(SCC(=O)Nc3nc4ccc(F)cc4s3)nnc21`, the growth was 119% in the assay with HCT-15 colon; 119% in the assay on HT29 colon; 90.7% in the assay on SNB-75 CNS; 107% with SNB-19 CNS; 127% in the assay on U251 CNS; 87.8% with PC-3 prostate. Moreover, the growth with SK-MEL-5 melanoma is 87.2%; in the assay with UACC-62 melanoma, 96.5%; in the assay on LOX IMVI melanoma it was 92.5%; in the assay with SK-MEL-28 melanoma, 127%; with SK-MEL-2 melanoma, 52.6%; with EKVX NSCLC, 102%. Besides, the growth with SN12C renal was 104%; in the assay on UO-31 renal it was -65.7% (active); in the assay on TK-10 renal, 130%; with ACHN renal, 96.1%; with CAKI-1 renal, 97.3%; with A498 renal it was 119%. Further, the growth is 31.1% with CCRF-CEM leukemia and 81.9% in the assay with MOLT-4 leukemia.

Turning to `CC1(C)CC[C@]2(CO)CC[C@]3(C)[C@](O)([C@H](O)C[C@@H]4[C@@]5(C)CCCNC(C)(C)[C@@H]5CC[C@]43C)[C@@H]2C1`, the growth with HCT-15 colon was 88.5%; in the assay on HT29 colon it was 20.6%; in the assay on SNB-75 CNS, 88.7%; with SNB-19 CNS, 103%; in the assay on U251 CNS, 79.6%; in the assay on PC-3 prostate it was 75.9%. Moreover, the growth in the assay with SK-MEL-5 melanoma was 96.8%; with UACC-62 melanoma, 103%; with LOX IMVI melanoma, 87.8%; in the assay with SK-MEL-28 melanoma, 100%; in the assay on SK-MEL-2 melanoma, 106%; with EKVX NSCLC, 107%. In addition, the growth with SN12C renal was 90%; with UO-31 renal, 73%; in the assay with TK-10 renal it was 103%; with ACHN renal it was 108%; in the assay with CAKI-1 renal, 97.5%; in the assay with A498 renal it was 83.6%. In addition, the growth in the assay with CCRF-CEM leukemia is 74.6%; in the assay on MOLT-4 leukemia, 46%.
